Experimental data from the OligoGym collection.
Note: reference of the scale not given here.

These sequences were tested against C19orf48 (assay: pooled miR-30 sensor sort-seq; sequence = guide strand). Details: shRNA.
TCCTTGTGCACTGGGTTGGGTC was tested, and the sensor-assay potency score (higher = more potent) was -1.63. TTCTGGCCTGCTTCACCCCTGG was tested, and the sensor-assay potency score (higher = more potent) was -0.772. TTGTGCACTGGGTTGGGTCCCA was tested, and the sensor-assay potency score (higher = more potent) was -0.4. With TGGAGCACCAGGCCAGGCGGTG the sensor-assay potency score (higher = more potent) was -1.89. For TTGGGTCCCAGCATGAGCCTGG, the sensor-assay potency score (higher = more potent) was -0.0945.

Each sequence was assayed against C19orf61 in the same assay as above. Details: shRNA.
Work on TTCTTCTCGGTGAGGATCGTGT yielded a sensor-assay potency score (higher = more potent) of -0.682. TCATCCACCAACTTGATGCTGT gave a sensor-assay potency score (higher = more potent) of 0.069. Work on TAAAGAGCTCTCCAGACCCTGC yielded a sensor-assay potency score (higher = more potent) of -0.972. TTCTGCATGACGGAAGTGCTTG showed a sensor-assay potency score (higher = more potent) of -0.495. With TCTGCTGTCTGCAGGAACCTGT the sensor-assay potency score (higher = more potent) was -0.731. TTGACCGCTCTGCTGGAGGTTT gave a sensor-assay potency score (higher = more potent) of -0.879. In the case of TTGCATTGTAACATGGACAGAG, the sensor-assay potency score (higher = more potent) is reported as 0.588. For TTGGGTAATAAAGAAGTCGATG, the sensor-assay potency score (higher = more potent) was -0.372. TTCTCGGTGAGGATCGTGTGTG gave a sensor-assay potency score (higher = more potent) of -0.797. In the case of TTTGCGGTCATTATTGATGAGA, the sensor-assay potency score (higher = more potent) is reported as -1.14. For TAAGTTGACCTCAGAGTCCAGG, the sensor-assay potency score (higher = more potent) was -0.418. TTGGCTGACAACAATGACATGA showed a sensor-assay potency score (higher = more potent) of 0.194.

These sequences were tested against C1GALT1C1 in the same assay as above. Details: shRNA.
In the case of ATAATGACAACACACGTCCTAT, the sensor-assay potency score (higher = more potent) is reported as -0.903. TTATCTTCAGATATCTTCCAAA was tested, and the sensor-assay potency score (higher = more potent) was -0.897. TTAATTGACTCAAACACTTTAA was tested, and the sensor-assay potency score (higher = more potent) was -1.19. TTTGGTATTAAATACATCTTTT showed a sensor-assay potency score (higher = more potent) of -0.97. Work on TTTATCTTCAGATATCTTCCAA yielded a sensor-assay potency score (higher = more potent) of 0.63. TTTTCAATGATAGCAAACGTAG showed a sensor-assay potency score (higher = more potent) of -1.07. TATCTGAACAACAGCCTTCTAC was tested, and the sensor-assay potency score (higher = more potent) was -0.664. TACATCATCACATGCATCTGAT showed a sensor-assay potency score (higher = more potent) of -0.0617. TTTTCATTGATTCTACACTTAA showed a sensor-assay potency score (higher = more potent) of -1.52. TTTGTTAGGAGCTTGTAGGTGA was tested, and the sensor-assay potency score (higher = more potent) was 0.841. Sequence TATCTTCTTTGTTAGGAGCTTG has a sensor-assay potency score (higher = more potent) of -0.577. With TAAGTCTTTTCATTGATTCTAC the sensor-assay potency score (higher = more potent) was -0.486.

The sequences below were run against C1QL1 in the same assay as above. Details: shRNA.
In the case of TTGAGTACCTCGTAACCCTCGT, the sensor-assay potency score (higher = more potent) is reported as -0.551. TTTGTTGCTGTTGCCGCCGTGT was tested, and the sensor-assay potency score (higher = more potent) was -0.647. TCAAACTTGAGTACCTCGTAAC gave a sensor-assay potency score (higher = more potent) of -0.701. For TAGTTGTTGCCTAGGTTGGTGA, the sensor-assay potency score (higher = more potent) was -1.01. TATTTGTTGCTGTTGCCGCCGT was tested, and the sensor-assay potency score (higher = more potent) was -0.708. In the case of TTGCACGTAAACTTGCCGCTGG, the sensor-assay potency score (higher = more potent) is reported as 0.439. In the case of TTTGCCTCCATCCAGCTTGATG, the sensor-assay potency score (higher = more potent) is reported as -1.62. In the case of TAGGTGAAAAAGTAGGTGCCGG, the sensor-assay potency score (higher = more potent) is reported as -0.205. With TGCAGGATCACGCTGTTGCTGG the sensor-assay potency score (higher = more potent) was -1.19. Work on TAGGGGTCGCACACCATGCGGC yielded a sensor-assay potency score (higher = more potent) of -0.617. In the case of TCCAGGTGCAGGATCACGCTGT, the sensor-assay potency score (higher = more potent) is reported as -0.765.
